Data on 15 molecules can be found in PubChem BioAssay AID1117264 (The Scripps Research Institute Molecular Screening Center, 2014).

Screen size: about 89,000 compounds; about 440 (0.49%) were called active. This is one part of a sample in which actives are shown more often than they occur.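 The calls were made as follows: active = inhibition above the mean inhibition across all screened compounds plus 3 SD (cut at about 11% in these data); inactive = the rest.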

In this test the target is RNA-editing ligase 1, mitochondrial (Trypanosoma brucei brucei) (UniProt P86926). The test can be described thus: TbREL1 RNA ligase inhibitors, primary screen, biochemical, FRET fluorescence (AID 1117264).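 Also: 0% = plate median of test wells and 100% = NSC42067 control.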 The settings on record: TbREL1 RNA ligation, at 9.66 µM, active compounds read high.
Sequence of RNA-editing ligase 1, mitochondrial (Trypanosoma brucei brucei) (P86926 whole entry, looked up): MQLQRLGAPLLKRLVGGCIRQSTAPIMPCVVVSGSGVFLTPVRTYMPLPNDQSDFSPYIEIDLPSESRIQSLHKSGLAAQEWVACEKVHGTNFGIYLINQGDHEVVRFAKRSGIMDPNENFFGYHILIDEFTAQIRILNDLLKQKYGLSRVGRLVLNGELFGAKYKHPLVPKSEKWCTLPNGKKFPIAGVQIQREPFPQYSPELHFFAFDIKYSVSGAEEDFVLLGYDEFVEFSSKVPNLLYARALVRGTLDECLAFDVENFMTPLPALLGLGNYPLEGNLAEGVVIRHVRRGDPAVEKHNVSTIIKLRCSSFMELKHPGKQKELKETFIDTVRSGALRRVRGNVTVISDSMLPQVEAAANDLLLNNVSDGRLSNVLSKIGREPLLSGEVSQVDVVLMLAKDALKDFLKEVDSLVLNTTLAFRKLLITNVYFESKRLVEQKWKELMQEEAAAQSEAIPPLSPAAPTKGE
For orientation: inhibition means the drop in the measured response relative to a control, in per cent. Consider `O=c1[nH]c2ccccc2n1C1CCN(C(c2ccccc2)c2nnnn2Cc2ccccc2)CC1` (stereo not given), for which the inhibition is 23.1% (active).
Turning to `COC(=O)C1=C(c2ccccc2OCc2ccccc2)C[C@@H]2CC[C@H]1N2C(=O)NCc1ccc(OC)cc1`, the inhibition is -0.93% (inactive).
With `CCOP(=O)(OCC)C(NC(=O)NC)C(N)=O` (stereo not given), the inhibition was 2.84% (inactive).
For `COc1ccc(-c2nn(CCC#N)cc2C(=O)O)cc1`, the inhibition is -2.19% (inactive).
Consider `CCOC(=O)CNC(=O)N1Cc2cc(N3CCCCC3)ccc2-n2nncc2C1`, for which the inhibition is 2.4% (inactive).
For the molecule `COc1ccc(-n2nnnc2C(c2cccc3ccccc23)N2CCC(n3c(=O)[nH]c4ccccc43)CC2)cc1` (stereo not given), the inhibition is -2.29% (inactive).
Take `CN1CCN(c2cc(N3CCNCC3)ccc2[N+](=O)[O-])CC1`: the inhibition is 13.9% (active).
`Cc1cccc(NC(=O)N2CC3CC(C2)c2cccc(=O)n2C3)c1` (stereo not given): the inhibition was 3.86% (inactive).
Turning to `CCC(=NCCc1ccccc1)c1c(O)n(C2CCCCC2)c(=O)[nH]c1=O`, the inhibition is -0.24% (inactive).
With `CC1CCCCN1Cc1cccnc1` (stereo not given), the inhibition was 13.3% (active).
On to `CN1CCN(C(=S)SCC(=O)Nc2ccc(Cl)cc2C(=O)c2ccccc2)CC1`, for which the inhibition is 2.78% (inactive).
Regarding `COC(=O)C1=C(c2ccc(F)cc2OCc2ccccc2)C[C@@H]2CC[C@H]1N2C(=O)NCc1ccc(C(C)(C)C)cc1`, the inhibition was -1.57% (inactive).
Take `COc1cccc(-c2nc3ccc(N4CCN(C)CC4)cc3[nH]2)c1`: the inhibition is 5.54% (inactive).
Under `CSc1ccc(C(=O)C2CCCN(Cc3ccn[nH]3)C2)cc1` (stereo not given) stands 0.96% (inactive); under `COc1cc(C(=O)N2Cc3ccc(Br)cc3-n3nncc3C2)cc(OC)c1OC`, 2.36% (inactive).
